Source: PubChem BioAssay (NCATS)
Where “and” joins values, the source holds several entries; their conditions need not be identical. Equal values may be shown once. Inconclusive results are not listed. A call without a number means that no potency is given here. Some structures have more than one record in an assay (separate samples or runs), and their calls can disagree. Calls of active or inactive are those of the source. Unless noted, calls follow the shape of the full dose curve.

Columns and labels:
[1] = Cytotoxicity counterscreen for inhibitors of SARS-CoV-2 cell entry (AID 1645845); also: nearly all actives have a fitted effect of over 50% in size; also: potency is read from the fitted curve at half-maximal effect
How it was run: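 48 h compound treatment (after 1 h preincubation), HEK293-ACE2 cells, 37 C/5% CO2; ATP luminescence endpoint; normalized to cell wells and media blanks.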

[2] = Primary qHTS to identify inhibitors of SARS-CoV-2 cell entry (AID 1645846); settings: activity change, negative = inhibition: at 57.1 µM (top of the series) unless noted; also: nearly all actives have a fitted effect of over 45% in size; also: potency is read from the fitted curve at half-maximal effect
How it was run: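 Entry measured by luciferase signal 48 h after adding SARS-CoV-2-S pseudotyped MLV particles to HEK293-ACE2 cells preincubated 1 h with compounds. Normalisation: bald particles and spike particles.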

[3] = Primary qHTS for inhibitors of nuclear receptor binding SET domain protein 2 (NSD2) in an isogenic RCH-ACV NSD2 p.E1099K mutant (9B) (AID 1645876; active = well fitted curve in the direction sought with a large enough effect; an effect the other way counts as inactive or inconclusive; also: nearly all actives have a fitted effect of over 70% in size; also: potency is read from the fitted curve at half-maximal effect)
[4] = Primary qHTS for inhibitors of nuclear receptor binding SET domain protein 2 (NSD2) in an RCH-ACV wild type WT cells (2C) (AID 1645877; active = well fitted curve in the direction sought with a large enough effect; an effect the other way counts as inactive or inconclusive; also: nearly all actives have a fitted effect of over 70% in size; also: potency is read from the fitted curve at half-maximal effect)
[5] = NCATS anti-infectives library activity on HEK293 viability as a counter-qHTS vs the C. elegans viability qHTS (AID 1745854; active = well fitted curve in the direction sought with a large enough effect; an effect the other way counts as inactive or inconclusive)
How it was run: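 HEK293 cells, 1500 per well, exposed 24 hr at 37C in 5% CO2 to compounds in a 1:5 titration, up to 41.7 uM final. Viability read as CellTiter-Glo luminescence after 10 min at room temperature.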

[6] = VSVG counterscreen qHTS to identify inhibitors of SARS-CoV-2 cell entry (AID 1645847); also: potency is read from the fitted curve at half-maximal effect; nearly all actives have a fitted effect of over 65% in size
How it was run: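 Luminescence read after 48 h infection at 37 C with VSV-G-pseudotyped MLV particles, following 1 h compound exposure of Expi293F cells stably expressing human ACE2; scaled between bald particle and VSV-G particle wells.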

Papain (Carica papaya) = Papain (Carica papaya) (UniProt P00784); test: Primary qHTS assay for inhibitors of the protease papain (AID 1645873; active = well fitted curve in the direction sought with a large enough effect; an effect the other way counts as inactive or inconclusive;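 also: papain turnover of Z-FR-AMC read as the AMC fluorescence gain over 10 min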)
Sequence of Papain (Carica papaya) (P00784 whole entry, looked up): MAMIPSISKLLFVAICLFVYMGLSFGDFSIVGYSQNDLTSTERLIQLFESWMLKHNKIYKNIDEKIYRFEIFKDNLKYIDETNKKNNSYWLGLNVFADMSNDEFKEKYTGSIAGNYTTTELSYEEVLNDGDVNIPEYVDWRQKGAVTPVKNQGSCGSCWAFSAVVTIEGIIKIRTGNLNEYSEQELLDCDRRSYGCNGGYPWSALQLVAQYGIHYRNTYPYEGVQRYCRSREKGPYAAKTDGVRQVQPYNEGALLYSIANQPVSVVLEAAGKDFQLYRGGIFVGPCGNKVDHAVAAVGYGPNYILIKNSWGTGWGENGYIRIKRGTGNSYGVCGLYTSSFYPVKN

O=C(NCC1CCOCC1)c1cnc(Nc2ccc(Cl)cc2Cl)nc1C(F)(F)F
Potency [1]: inactive | activity change, negative = inhibition [2]: -4.18% | Potency [3]: inactive | Potency [4]: inactive

CC(C)(C)c1cc(C=C(C#N)C#N)cc(Br)c1O
Potency [1]: inactive | Potency [2]: inactive | Potency [3]: inactive | Potency [4]: 16.4 µM (active) and inactive

O=S(=O)(CC1CS1)c1ccc(Oc2ccccc2)cc1 (centres undefined)
Potency [1]: inactive | Potency [2]: inactive | Potency [3]: 8.33 µM (active) | Potency [4]: 5.25 µM (active) | Potency [5]: inactive

O=c1[nH]c(-c2ccc(C(F)(F)F)cc2)nc2c1CSCC2
Potency [1]: inactive | Potency [6]: 1.92 µM (active)

CN1CCN(c2ccc([N+](=O)[O-])c3no[n+]([O-])c23)CC1
Potency [1]: inactive | activity change, negative = inhibition [2]: -23.8% | Potency [4]: 20.9 µM (active)

COC(=O)[C@@H](N)CCCN=C(N)N[N+](=O)[O-]
Potency [1]: inactive | activity change, negative = inhibition [2]: -1.1% | Potency [3]: inactive | Potency [4]: inactive

CC[C@@H](C(N)=O)N1CCCC1=O
Potency [1]: inactive | activity change, negative = inhibition [2]: -1.29% | Potency (Papain (Carica papaya)): inactive | Potency [3]: inactive | Potency [4]: inactive

O=C(O)COc1ccccc1
Potency [1]: inactive | Potency [2]: inactive | Potency [3]: inactive | Potency [4]: inactive

CCCN1CCO[C@@H]2c3cc(O)ccc3OC[C@H]21
Potency [1]: inactive | Potency [2]: inactive | Potency (Papain (Carica papaya)): inactive | Potency [3]: inactive | Potency [4]: inactive

CCN1C[C@]2(OC(=O)c3ccccc3NC(C)=O)CC[C@H](OC)[C@@]34[C@H]5CC6[C@@H](OC)C[C@](O)(C(C[C@@H]23)[C@@H]14)[C@@]5(O)[C@@H]6OC
Potency [1]: inactive | activity change, negative = inhibition [2]: 1.38% | Potency [3]: inactive | Potency [4]: inactive

c1ccc2c(CN3CCNCC3)cccc2c1
Potency [1]: inactive | activity change, negative = inhibition [2]: -23.2% | Potency [3]: inactive | Potency [4]: inactive

Cc1cc(O)ccc1Cl
Potency [1]: inactive | Potency [2]: inactive | Potency [3]: inactive | Potency [4]: inactive

CC(C)(C)c1cnc(CSc2cnc(NC(=O)C3CCNCC3)s2)o1
Potency [1]: inactive | Potency [6]: 1.92 µM (active)

C[C@]12CC[C@@H]3[C@@H](CCC4=CC(=O)CC[C@@H]43)[C@@H]1CC[C@@H]2OC(=O)CCc1ccccc1
Potency [1]: inactive | activity change, negative = inhibition [2]: -12.2% | Potency [3]: inactive | Potency [4]: inactive

COc1ccc(N(C(=O)Oc2c(C)cccc2C)c2ccnc(Nc3ccc(N4CCN(C)CC4)cc3)n2)c(OC)c1
Potency [1]: inactive | Potency [2]: inactive | Potency [3]: 4.68 µM (active) | Potency [4]: 5.25 µM (active)

O=C(O)CNC(=O)c1c(O)c2ccccc2n(Cc2ccccc2)c1=O
Potency [1]: inactive | activity change, negative = inhibition [2]: 2.25% | Potency [3]: inactive | Potency [4]: inactive

C#CC1(O)CCC2C3CCC4=CC(=O)CCC4(C)C3CCC21C (centres undefined)
Potency [1]: inactive | activity change, negative = inhibition [2]: -0.771% | Potency [3]: inactive | Potency [4]: inactive

O=C(N[C@H]1CN2CCC1CC2)c1ccc(Cl)cc1
Potency [1]: inactive | activity change, negative = inhibition [2]: 4.38% | Potency (Papain (Carica papaya)): inactive | Potency [3]: inactive | Potency [4]: inactive

CCCC[N+]1(C)[C@H]2CC(OC(=O)[C@H](CO)c3ccccc3)C[C@H]1[C@H]1O[C@H]12 (some centres undefined)
Potency [1]: inactive | activity change, negative = inhibition [2]: -13.1% | Potency [3]: inactive | Potency [4]: inactive

CCOC(=O)Nc1ccc(NCc2ccc(F)cc2)cc1N
Potency [1]: inactive | activity change, negative = inhibition [2]: 2.18% | Potency [4]: inactive

COC(=O)c1cncn1C(C)c1ccccc1 (centres undefined)
Potency [1]: inactive | Potency [2]: inactive | Potency [3]: inactive | Potency [4]: inactive

CC(=O)c1c(C)c2cnc(Nc3ccc(N4CCNCC4)cn3)nc2n(C2CCCC2)c1=O
Potency [1]: inactive | Potency [6]: 6.81 µM (active)

O=C1C=CC[C@@H]2[C@H]3CCCN4CCC[C@@H](CN12)[C@@H]34
Potency [1]: inactive | Potency [2]: inactive | Potency [3]: inactive | Potency [4]: inactive | Potency [5]: inactive

O=c1cccc2n1CC1CNC[C@H]2C1
Potency [1]: inactive | activity change, negative = inhibition [2]: -15.2% | Potency [3]: inactive | Potency [4]: inactive

C[C@]12CC[C@H]3[C@@H](CCC4=CC(=O)CC[C@@]43C)[C@H]1CC[C@H]2OC(=O)CCC1CCCC1
Potency [1]: inactive | activity change, negative = inhibition [2]: -3.52% | Potency [3]: inactive | Potency [4]: inactive

COC1=C[C@@H]2[C@@H]3Cc4ccc(OC)c(O)c4[C@]2(CCN3C)CC1=O
Potency [1]: inactive | activity change, negative = inhibition [2]: -15.7% | Potency [3]: inactive | Potency [4]: inactive

CC[N+]1(CCOC(=O)C(O)(c2ccccc2)c2ccccc2)CCCCC1
Potency [1]: inactive | activity change, negative = inhibition [2]: -23.2% | Potency [3]: inactive | Potency [4]: inactive

CCN1CCN(C(=O)Cc2ccc(Nc3ncc(F)c(Nc4ccc(C(=O)Nc5ccccc5Cl)cc4)n3)cc2)CC1
Potency [1]: 22.4 µM (active) | Potency [2]: 8.91 µM (active) | Potency [3]: 2.31 µM (active) and 2.63 µM (active) | Potency [4]: 2.31 µM (active) and 2.35 µM (active)

O=[N+]([O-])/N=C1\NCCN1Cc1ccc(Cl)nc1
Potency [1]: inactive | activity change, negative = inhibition [2]: -0.0091% | Potency [3]: inactive | Potency [4]: inactive

C[C@](O)(COc1ccc(C#N)cc1)C(=O)Nc1ccc(C#N)c(C(F)(F)F)c1
Potency [1]: inactive | activity change, negative = inhibition [2]: -12.9% | Potency [3]: 20.9 µM (active) | Potency [4]: 20.9 µM (active)

COc1cc2nccc(Oc3ccc(NC(=O)C4(C(=O)Nc5ccc(F)cc5)CC4)cc3)c2cc1OC
Potency [1]: inactive | Potency [6]: 8.57 µM (active)
